Consider 40 sequences from the supplement of paper PMC6555819.

This assay relates to VDR:RXRa (NR concentration 270 nM, RXRa partner concentration 90 nM). Nature of the assay: PBM binding z-score (relative to random genomic background probes); higher = stronger binding; sequences stand for … in GC…GCGATTGACAGCGTAGAATGAAGG
As for the experimental part: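 Protein-binding microarray (Agilent 4x180K custom design, double-stranded 60-nt probes: 5' GC cap, 34-nt variable region, 24-nt constant primer region; full probe sequence given). Purified or IVT nuclear receptor:RXRα heterodimers (3:1 NR:RXRα, mostly 270:90 nM) or homodimers were incubated for 1 h in PBS with 2% milk and no ligand, then detected with Alexa488 antibodies. Fluorescence from o1-orientation probes (~5 replicates averaged) was converted to z-scores against 500 random hg19 background probes. Variable regions are seed direct-repeat (DR0–DR5) sites, all their single-nucleotide variants and half-site ablations.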
GCGACTGGGGCATCGGCAGGTTACCATAACTTAA displayed a PBM binding z-score of -0.199.

As to ACTATTAGTTGACGTAGGGCAACCGATACGACGC, the PBM binding z-score turned out to be 0.19.

Take TCTCGGAGGACAAGAAGGTCAGAGCTTTCCAGAG: the PBM binding z-score is 1.8.

For the sequence AGAACGAGGACACGCTGAGTTGATAGCAGAGTAG, the PBM binding z-score came out at 0.161.

Sequence CCAGACATGTGAGAAGGTAACTCAGCCTCGATTA registered a PBM binding z-score of -0.439.

For the sequence ACTGACGGGTCAACGAGGTTATAGCACGCGTATA, the PBM binding z-score was found to be 7.41.

With AGAATGAGGTTACCAAAGATAAGGGAAACGCTTG, the PBM binding z-score was determined as 1.07.

TCTCGGACGACACGAAAGGTCAGAGCTCGACATC showed a PBM binding z-score of 2.96.

TCTTGTAGATCAATAGAGGTTACGAAAGTGCGCT: the PBM binding z-score was 2.15.

CCGAATGGGGCAGAAAGGTTACCATACCATCCGG registered a PBM binding z-score of 1.33.

In turn, ATGTGTAGGTTAAGGGTCATTCAGGTTGGTTCGC displayed a PBM binding z-score of 5.79.

Take ACAGACAGGTGATGAAGGTACCTCAGGCTATCAT: the PBM binding z-score was -0.291.

In turn, TGAATGAGGCTAAAGATCAGGGAACGTGGCGTCG yielded a PBM binding z-score of -0.503.

CGAACGAAGGCATGAGTTGATAGCAAATGCCGAT returned a PBM binding z-score of -0.373.

Sequence TAGCCTAGGTCATTCAGGGGCCATTATAGAAAGC registered a PBM binding z-score of 4.23.

On to CGCCCAAGGTCAAGGTCAGTGAAAGAGACTCGAA, for which the PBM binding z-score worked out at 4.61.

ATATGTAGGTTACATCCGGGTCATACAGGCTATG displayed a PBM binding z-score of 4.02.

TGAATGAGGTTACAAGATCAGGGAACGTTGCAAA yielded a PBM binding z-score of 0.984.

In turn, CATCGGAGGACAACAGGAGGTCAGAGCTGCCAGA came in with a PBM binding z-score of 2.21.

As to TCATATACGTAAAGGTGAAAGTCGAACGATATGA, the PBM binding z-score turned out to be 1.05.

The sequence GCAGACAGGTGAAACGGAGGTAACTCAGGGTGGC came in with a PBM binding z-score of -0.2.

As to CTCGAAAGGTCGGCTGAGGTGAGTATACGGATAA, the PBM binding z-score stood at 2.95.

Consider CTCAAAAGGTCGGTTGAGGTGAGTATACGGATAA, for which the PBM binding z-score was 2.54.

As to GTACCAAGGTGAGTAGGTCGTTGATGAGTAGGCG, the PBM binding z-score was found to be 0.177.

Take CTTACAGGGTCAGCTAGGCCAGAGTAGGGACGGC: the PBM binding z-score was found to be 3.88.

For the sequence GTACCAAGGTGAATAGGTCGCTGATGAGTAGGCG, the PBM binding z-score was 0.351.

The sequence TTACCAAGATGAAAGGTCGTTGATGCACGCCTTG returned a PBM binding z-score of 1.69.

In the case of CAAACTAGGTCACCGGAAGGTCTAAGTCCGCATG, the PBM binding z-score stood at 3.1.

In turn, ACTAGCAGGCCAAGGGTCACTCATGATTAGTCCG returned a PBM binding z-score of 2.64.

For CCTATTAGTTGACCATAAAGGCAACCGAAGCTCG, the PBM binding z-score was determined as 0.841.

TCTATTAATTGAAGGGCAACCGACGAGTCCGTTT came in with a PBM binding z-score of 1.05.

With ATCTCTAGGTAACCAAGTTCACTGAATGCCGAAC, the PBM binding z-score amounted to 5.34.

In turn, ATCTCTAGGCAAGACTCAGTTCAGTGAAGAACGC yielded a PBM binding z-score of -0.0651.

Take TTACCAAGGTGAAAGGTCGTGGATGCACGCCTTG: the PBM binding z-score came out at 3.28.

For CGTACTGGGCCAAGGTCATTGATCAGTCAAAGCA, the PBM binding z-score is 3.3.

CCTGCTAGGTCATGCTCAGCTAATCTACAGTATG came in with a PBM binding z-score of 1.33.

As to ATATGTAGGTTAAGGGTCATTCACGTTGGTTCGC, the PBM binding z-score is 4.75.

For TCAGACAGGTGAACGTAACTCAGGTACGCAGTCG, the PBM binding z-score was 0.682.

Sequence TCTAGTTGGTCAAAGGGCACACACTCGAAATGCG showed a PBM binding z-score of 1.78.

TCTATGAGTTGAAGGGCAACCGACGAGTCCGTTT gave a PBM binding z-score of 0.953.
